Our source for the growth values is PubChem BioAssay (NCI).

About 83,000 compounds went through this panel and 20% of them were active in at least one assay; those are over-represented in the sample as a whole.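 Step 1: grow cells in 96-well plates. Step 2: add test compound at a single concentration. Step 3: incubate 48 h. Step 4: record percent growth.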 Activity calls are given as the source filed them.

For the assay, the system named is SK-MEL-2 melanoma. Description: NCI-60 one-dose screen, 48 h (100 = growth as untreated, 0 = no growth, -100 = all killed). As to conditions: 10 µM unless noted. How it is done:
Growth inhibition of the SK-MEL-2 human tumor cell line is measured as a screen for anti-cancer activity. Cells are grown in 96 well plates and exposed to the test compound for 48 hours. Compounds are tested at a single concentration, which is 10^-5 M for most compounds. The reported endpoint is percent growth (GI% or GIPRCNT), where numbers from 0 - 100% represent growth inhibition, and numbers from -100% - 0 represent cell death. For example, a value of 40 represents 60% growth inhibition. A value of 0 means no net growth occurred over the course of the experiment. A value of -40 indicates 40% of cells at the beginning of the experiment died by the end of the experiment. A value of -100 means all cells are dead at the end of the experiment.
NCI-60 Human Tumor Cell Lines Screen was performed using the standard one-dose NCI protocol, which is described in more detail at https://dtp.cancer.gov/discovery_development/nci-60/default.htm.
Compounds with GIPRCNT values below 10 were considered active. Activity score was based on GIPRCNT using the following formula: […]
Score is 0 for GIPRCNT values of 100 or above, 50 for GIPRCNT values of 0, and 100 for GIPRCNT values of -100.
Consider `CC(=O)Nc1cc(F)cc(C(F)(F)F)c1Cl`, for which the growth is 105% (inactive).

As to `CCCCCCCC(=O)SCC/C=C/[C@@H]1CC(=O)NCc2cccc(n2)CN(Cc2ccc3ccccc3c2)CC(=O)N[C@@H](C(C)C)C(=O)O1`, the growth is 56.5% (inactive).

On to `CC1(C)C(=O)/C(=C\c2ccccn2)C[C@]2(C)[C@H]3CC[C@@H]4[C@@H](C(=O)/C=C/c5ccccn5)CC[C@@]4(C)[C@]3(C)CC[C@@H]12`, for which the growth is -25.6% (active).

For `COc1cnc2c(c1)C(=O)c1c-2n(CCCNCCN2CCOCC2)c(=O)c2cc([N+](=O)[O-])ccc12`, the growth is 19% (inactive).

`CC[C@H](CC[C@@H](C)[C@H]1CC[C@H]2[C@@H]3/C(=C/c4cccnc4)C(=O)C4=CC(=O)CC[C@]4(C)[C@H]3CC[C@]12C)C(C)C`: the growth was 103% (inactive).

Turning to `C=C(C)[C@@H]1CC[C@]2(C)[C@H](CC[C@@H]3[C@H]4[C@H]5OC[C@@]4(CCC5(C)C)CC[C@]32C)[C@@]1(C)CCCN`, the growth was 101% (inactive).

`O=C1c2ccccc2NC(c2cn(-c3ccccc3)nc2-c2cccs2)N1Cc1ccccc1` (stereo not given): the growth was 74% (inactive).

Regarding `Nc1c(C(=O)Nc2cccc3ccccc23)sc2nc3c(cc12)CCCC3`, the growth is 51.5% (inactive).

For the compound `CC(C)=CCC[C@](C)(O)[C@H]1CC[C@]2(C)[C@@H]1CC[C@@H]1[C@@]3(C)C/C(=C/c4cccc([N+](=O)[O-])c4)C(=O)C(C)(C)[C@@H]3CC[C@]12C`, the growth was 115% (inactive).

For the compound `N#C/C(=C\c1ccc(-c2ccc(Cl)cc2)o1)c1nc(-c2ccco2)cs1`, the growth is 102% (inactive).

Regarding `N=C(N)N=Nc1ccc(O)cc1`, the growth is 105% [100 µM] (inactive).

On to `OCC(CO)(CCl)CCl`, for which the growth was 87.8% (inactive).

`CN(C)c1ccc(N=C2C=CC(=O)C=C2)cc1`: the growth was 97.1% (inactive).

In the case of `N#CC1=C(N)Oc2ccc3ccccc3c2C1c1ccccc1Cl` (stereo not given), the growth was 45.9% (inactive).

As for `C=C1C(=O)O[C@H]2[C@H]1CC/C(COC(=O)NCc1c[nH]c3ccccc13)=C\CC[C@@]1(C)O[C@@H]21`, the growth is 70.5% (inactive).

`Cn1nc(-c2ccccc2)c2c(-c3ccccc3)onc2c1=O`: the growth is 40.1% (inactive).

As to `COC(=O)[C@]12CC[C@@H](C)[C@H](C)[C@@H]1C1=CC[C@@H]3[C@@]4(C)C(c5ncon5)=C[C@@](C)(CO)C4=CC[C@@]3(C)[C@]1(C)CC2`, the growth is -51% (active).

For `Oc1ccccc1/C=N\NC(=S)Nc1ccc(F)cc1`, the growth was 18.5% (inactive).

As for `C=C1CC[C@@H](C(=O)OC)Cc2nc(C)ccc21`, the growth is 103% (inactive).

Take `CCCCC[C@H]1CC=C2C(=O)C=C[C@@H]2CC=CCCCC(=O)O[C@@H](CCCCC)CC=C2C(=O)C=C[C@@H]2CC=CCCCC(=O)O[C@@H](CCCCC)CC=C2C(=O)C=C[C@@H]2CC=CCCCC(=O)O1`: the growth was -38.4% [8.75 µM] (active).

In the case of `CC(c1ccccc1)N1C(=O)C(C2SC(=S)N(C(C)c3ccccc3)C2=O)SC1=S` (stereo not given), the growth was 101% (inactive).

Turning to `C/C(Cc1ccc(Cl)cc1)=C(/c1ccc(Cl)cc1)c1ccc(OCCN2CCCC2)cc1`, the growth was 105% (inactive).

As to `COc1ccc(-c2cc(=O)oc3ccc(Cl)cc23)cc1F`, the growth is 36.3% (inactive).

Consider `OCC1OC(n2cnc3c(Cl)ncnc32)CC1O` (stereo not given), for which the growth is 108% (inactive).

For the compound `COc1ccc(C(=O)c2ccc(C)cc2)c(OC)c1OC`, the growth is 60.3% (inactive).

For the compound `C=C1C(=O)O[C@H]2[C@H]1CC/C(COC(=O)NCCc1c[nH]c3ccccc13)=C\CC[C@@]1(C)O[C@@H]21`, the growth is 61.5% (inactive).

As to `COc1cc2[nH]c(C(=O)c3cc(OC)c(OC)c(OC)c3)c(N)c2cc1C#CCO`, the growth is 29.6% (inactive).

`O=C(NCN1C(=O)c2cccc3cccc(c23)C1=O)N1CCC(Cc2ccccc2)CC1`: the growth was 103% (inactive).

On to `CCOC(=O)N1CCN(CCCCOc2ccc(C(C)(C)CC)cc2)CC1`, for which the growth was 95.8% (inactive).

On to `Cc1csc(Nc2nc(-c3ccc(Cl)cc3)nc(C(Cl)(Cl)Cl)n2)n1`, for which the growth is 112% (inactive).

`CCCCC/C(=C\c1ccccc1)C1OC(C)C(C)O1` (stereo not given): the growth is 83.5% (inactive).

`Cc1ccc(N(CC(=O)Nc2ccc(S(=O)(=O)NC3CCN(C)CC3)cc2)S(=O)(=O)c2ccc(Cl)cc2)cc1`: the growth is 104% (inactive).

For `O=C(O)c1cccc2c1-c1ccc(Cl)cc1C2`, the growth was 102% (inactive).

With `COC1=C(Br)C(=O)C(OC)=C(Br)C1=O`, the growth was 119% (inactive).

On to `O=C1c2cc3c(cc2-c2c1c1ccc(Cl)cc1c(=O)n2C[C@H](O)[C@@H](O)[C@H](O)CO)OCO3`, for which the growth was -67% (active).

Consider `C[C@H]1[C@H]2C3=CC[C@@H]4[C@@]5(C)C/C(=C/c6ccco6)C(=O)C(C)(C)[C@@H]5CC[C@@]4(C)[C@]3(C)CC[C@@]2(C(=O)N2CCOCC2)CC[C@@H]1C`, for which the growth is 106% (inactive).

Regarding `Fc1ccc(Nc2nnc(-c3ccc(Cl)cc3)o2)cc1`, the growth is 106% (inactive).

Consider `O=[N+]([O-])c1ccc(N/N=C(\C(=N/Nc2ccc([N+](=O)[O-])cc2[N+](=O)[O-])c2ccccc2)c2ccccc2)c([N+](=O)[O-])c1`, for which the growth is 95.9% (inactive).

Consider `C=C(C)[C@@H]1CC[C@]2(C(=O)O)CC[C@]3(C)[C@H](CC[C@@H]4[C@@]5(C)C/C(=C/c6ccc(OC)cc6)C(=O)C(C)(C)[C@@H]5CC[C@]43C)[C@@H]12`, for which the growth is 38.1% (inactive).

Turning to `C[C@@H]1CCCCCCCCC[C@H](O)C(=O)C[C@@H](SC[C@@H](O)C(=O)O)C(=O)O1`, the growth was 100% (inactive).
